Laboratory results: PubChem BioAssay (Tox21)
Records with an inconclusive call do not appear. The source made the active and inactive calls. Unless noted, calls follow the shape of the dose curve; as a rule, active = well fitted curve in the direction sought with a large enough effect in the repeat runs; inconclusive = weak or mixed curves; inactive = no such curve, though single readings can be large; an effect the other way counts as inactive or inconclusive.

Legend:
[1] = qHTS assay to identify small molecule agonists of the peroxisome proliferator-activated receptor delta (PPARd) signaling pathway - cell viability counter screen (AID 743211); also: nearly all actives have a fitted effect of over 55% in size; also: potency is read from the fitted curve at half-maximal effect
Outline: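 Following 5 h plating at 37 C and 5% CO2, PPARd UAS-bla HEK293H cells took up test compounds for 17 h. Viability was quantified by luminescence 30 min after CellTiter-Glo addition at room temperature.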

[2] = target: Peroxisome proliferator-activated receptor delta (Homo sapiens) (UniProt Q03181); assay: qHTS assay to identify small molecule agonists of the peroxisome proliferator-activated receptor delta (PPARd) signaling pathway (AID 743212; calls by dose curve; also: % is scaled to controls: 0 for no effect and ±100 for the full control effect)
Outline: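 A PPARd-bla HEK293H line with beta-lactamase under an Upstream Activator Sequence is treated with compounds at 37 C. Substrate loading for 2 h at room temperature precedes the fluorescence measurement.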

[3] = qHTS assay to identify small molecule antagonists of the peroxisome proliferator-activated receptor delta (PPARd) signaling pathway - cell viability counter screen (AID 743213); also: % is scaled to controls: 0 for no effect and ±100 for the full control effect; nearly all actives have a fitted effect of over 50% in size
Outline: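 Cytotoxicity counter screen: CellTiter-Glo luminescence read 30 min after addition, in the same wells as the reporter assay. There, PPARd UAS-bla HEK293H cells (3000/well) were treated 17 h at 37 C with compound and 300 nM L165041.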

[4] = target: Peroxisome proliferator-activated receptor delta (Homo sapiens) (UniProt Q03181); assay: qHTS assay to identify small molecule antagonists of the peroxisome proliferator-activated receptor delta (PPARd) signaling pathway (AID 743215; active = well fitted inhibition curve with a large enough effect in the signal ratio in the repeat runs, not every such curve was filed as active; the % refers to the signal ratio;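 also: cells stimulated with agonist L165041 at 300 nM final during compound exposure; series mostly up to about 62 µM; % is scaled to controls: 0 for no effect and ±100 for the full control effect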)
Outline: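 Read-out is beta-lactamase FRET fluorescence, measured 2 h after substrate addition at room temperature. Beforehand, UAS-bla HEK293H cells carrying the PPARd reporter were exposed to compounds with L165041 at 300 nM final for 17 h at 37 C.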

[5] = qHTS assay to identify small molecule agonists of the farnesoid-X-receptor (FXR) signaling pathway - cell viability counter screen (AID 743218); also: nearly all actives have a fitted effect of over 45% in size; also: potency is read from the fitted curve at half-maximal effect
Outline: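 HEK 293T FXR-bla cells; 5 h pre-incubation, 16 h compound exposure at 37 C; LiveBLAzer substrate 2 h RT, then CellTiter-Glo 30 min RT, luminescence.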

[6] = qHTS assay to identify small molecule antagonists of the farnesoid-X-receptor (FXR) signaling pathway - cell viability counter screen (AID 743221; active = well fitted cell-killing curve with a large enough effect in the repeat runs, not every such curve was filed as active; also: % is scaled to controls: 0 for no effect and ±100 for the full control effect; nearly all actives have a fitted effect of over 50% in size)
Outline: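 Compound effects on cell number were measured as CellTiter-Glo luminescence in HEK 293T cells expressing FXR-UAS-bla, after 16 h at 37 C with 50 uM CDCA (final).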

[7] = target: Vitamin D3 receptor (Homo sapiens) (UniProt P11473); assay: qHTS assay to identify small molecule antagonists of the vitamin D receptor (VDR) signaling pathway (AID 743223; active = well fitted inhibition curve with a large enough effect in the signal ratio in the repeat runs, not every such curve was filed as active; the % refers to the signal ratio; also: % is scaled to controls: 0 for no effect and ±100 for the full control effect)
Outline: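 Beta-lactamase activity in VDR-bla cells is measured by FRET substrate fluorescence (2 h, room temperature) after cells spend 16 h at 37C with test compound and 3 nM final 1alpha,25-dihydroxyvitamin D3.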

[8] = qHTS assay to identify small molecule agonists of the vitamin D receptor (VDR) signaling pathway - cell viability counter screen (AID 743224); also: series mostly up to about 63 µM; % is scaled to controls: 0 for no effect and ±100 for the full control effect; nearly all actives have a fitted effect of over 50% in size
Outline: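 Luminescence from CellTiter-Glo, read after 30 min at room temperature, reports viability of VDR-bla cells treated with compounds for 16 h at 37C in the wells used for the beta-lactamase FRET read.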

[9] = qHTS assay to identify small molecule antagonists of the vitamin D receptor (VDR) signaling pathway - cell viability counter screen (AID 743225); also: % is scaled to controls: 0 for no effect and ±100 for the full control effect; nearly all actives have a fitted effect of over 50% in size
Outline: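 In this counter screen, VDR-bla HEK 293T cells receive test compound plus 3 nM final calcitriol for 16 h at 37C. Room-temperature steps of 2 h with the beta-lactamase substrate, then 30 min with CellTiter-Glo, precede the luminescence read.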

[10] = qHTS assay to identify small molecule agonists of the NFkB signaling pathway (AID 1159509; active = well fitted curve in the direction sought with a large enough effect in the signal ratio in the repeat runs, not every such curve was filed as active; the % refers to the signal ratio; also: series mostly up to about 61 µM; % is scaled to controls: 0 for no effect and ±100 for the full control effect)
Outline: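 ME-180 NFkB-bla, 2,000 cells/well, overnight plating; cpd pinned in DMSO, 5 h 37 C; B/G FRET substrate 1.5 h RT; ex 405, em 460/530 nm.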

[11] = qHTS assay to identify small molecule agonists of the NFkB signaling pathway - cell viability counter screen (AID 1159515; calls by dose curve; also: series mostly up to about 61 µM; % is scaled to controls: 0 for no effect and ±100 for the full control effect; nearly all actives have a fitted effect of over 55% in size)
Outline: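 Luminescence from CellTiter-Glo (30 min, room temperature) gives viability, measured in the same wells as the beta-lactamase reporter read. Cells were NFkB-bla ME-180, 2,000 per well, treated 5 hr with compounds.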

[12] = qHTS assay to identify small molecule agonists of the endoplasmic reticulum stress response signaling pathway (AID 1159516; active = well fitted activation curve with a large enough effect in the signal ratio in the repeat runs, not every such curve was filed as active; the % refers to the signal ratio; also: % is scaled to controls: 0 for no effect and ±100 for the full control effect)
Outline: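 Read-out is beta-lactamase cleavage of a FRET substrate (405 nm excitation; 460 and 530 nm emissions) in ESRE-bla HeLa cells after a 5 hr compound exposure at 37 C. Substrate incubation ran 2 hr at room temperature.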

[13] = qHTS assay to identify small molecule agonists of the endoplasmic reticulum stress response signaling pathway - cell viability counter screen (AID 1159517; calls by dose curve)
Outline: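 CellTiter-Glo was added to wells already read for beta-lactamase FRET, and luminescence was recorded 30 min later. Cells: ESRE-bla HeLa, 1,500 per well, compound exposure 5 hr at 37 C.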

[14] = qHTS assay to identify small molecule antagonists of the retinoid-related orphan receptor gamma (ROR-gamma) signaling pathway - cell viability counter screen (AID 1159520)
Outline: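 Tet-on ROR gamma CHO cells (1,000/well) were plated 4 hr, given compounds in DMSO for 2 hr at 37 C, then induced with 1 uM final doxycycline for 16 hr. Viability was read as ATP by CellTiter-Glo luminescence after 30 min.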

[15] = target: Nuclear receptor ROR-gamma (Homo sapiens) (UniProt P51449); assay: qHTS assay to identify small molecule antagonists of the retinoid-related orphan receptor gamma (ROR-gamma) signaling pathway (AID 1159521)
Outline: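 Screening format: cell-based luciferase reporter in CHO cells with doxycycline-inducible RORγ. Compound pre-exposure lasts 2 h, doxycycline is 1 uM final, induction runs 16 h at 37 C, and ONE-Glo luminescence is read.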

[16] = qHTS assay to identify small molecule agonists of the AP-1 signaling pathway (AID 1159526; calls by dose curve; also: % is scaled to controls: 0 for no effect and ±100 for the full control effect)
[17] = target: Vitamin D3 receptor (Homo sapiens) (UniProt P11473); assay: qHTS assay to identify small molecule agonists of the vitamin D receptor (VDR) signaling pathway (AID 743222; calls by dose curve; also: % is scaled to controls: 0 for no effect and ±100 for the full control effect)
Outline: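 VDR-bla cells, 2,000/well; 4 h preincubation 37C; cpd (DMSO) 16 h; LiveBLAzer B/G substrate 2 h RT; fluorescence intensity read.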

[18] = target: Bile acid receptor (Homo sapiens) (UniProt Q96RI1); assay: qHTS assay to identify small molecule antagonists of the farnesoid-X-receptor (FXR) signaling pathway (AID 743217; active = well fitted inhibition curve with a large enough effect in the signal ratio in the repeat runs, not every such curve was filed as active; the % refers to the signal ratio; also: % is scaled to controls: 0 for no effect and ±100 for the full control effect)
Outline: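 HEK 293T FXR-UAS-bla, 5000 cells/well; compound + CDCA 50 uM final; 16 h, 37 °C; B/G FRET substrate 2 h RT; fluorescence.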

[19] = target: Bile acid receptor (Homo sapiens) (UniProt Q96RI1); assay: qHTS assay to identify small molecule agonists of the farnesoid-X-receptor (FXR) signaling pathway (AID 743220; active = well fitted activation curve with a large enough effect in the signal ratio in the repeat runs, not every such curve was filed as active; the % refers to the signal ratio; also: % is scaled to controls: 0 for no effect and ±100 for the full control effect)
Outline: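 Beta-lactamase reporter under UAS control in GeneBLAzer FXR HEK 293T cells (5000/well) measured with LiveBLAzer FRET substrate after 2 h at room temperature. Compound exposure lasted 16 h at 37C.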

[20] = qHTS assay to identify small molecule agonists of the AP-1 signaling pathway - cell viability counter screen (AID 1159525; calls by dose curve; also: nearly all actives have a fitted effect of over 55% in size)
Outline: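 ME-180 AP-1-bla, 2500 cells/well, Opti-MEM + 0.5% dialyzed FBS; overnight 37 °C; cpd 15-pt titration, 5 h 37 °C; CellTiter-Glo 30 min RT; luminescence read; normalised to TOAB and DMSO controls.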

Bile acid receptor (Homo sapiens), sequence (Q96RI1 whole entry, looked up): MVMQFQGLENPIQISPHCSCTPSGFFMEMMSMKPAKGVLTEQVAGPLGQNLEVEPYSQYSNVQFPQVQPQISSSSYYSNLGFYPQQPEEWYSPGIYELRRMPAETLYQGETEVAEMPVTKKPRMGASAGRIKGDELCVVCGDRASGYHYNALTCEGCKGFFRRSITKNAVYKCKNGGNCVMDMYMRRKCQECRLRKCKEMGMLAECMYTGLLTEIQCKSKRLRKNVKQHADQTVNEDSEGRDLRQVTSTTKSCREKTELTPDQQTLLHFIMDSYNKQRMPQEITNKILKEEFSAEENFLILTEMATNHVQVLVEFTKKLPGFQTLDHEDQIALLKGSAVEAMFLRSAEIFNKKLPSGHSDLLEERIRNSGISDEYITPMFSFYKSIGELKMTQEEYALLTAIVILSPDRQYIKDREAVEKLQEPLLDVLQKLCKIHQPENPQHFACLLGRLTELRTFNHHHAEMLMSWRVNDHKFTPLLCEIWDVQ
Vitamin D3 receptor (Homo sapiens), sequence (P11473 whole entry, looked up): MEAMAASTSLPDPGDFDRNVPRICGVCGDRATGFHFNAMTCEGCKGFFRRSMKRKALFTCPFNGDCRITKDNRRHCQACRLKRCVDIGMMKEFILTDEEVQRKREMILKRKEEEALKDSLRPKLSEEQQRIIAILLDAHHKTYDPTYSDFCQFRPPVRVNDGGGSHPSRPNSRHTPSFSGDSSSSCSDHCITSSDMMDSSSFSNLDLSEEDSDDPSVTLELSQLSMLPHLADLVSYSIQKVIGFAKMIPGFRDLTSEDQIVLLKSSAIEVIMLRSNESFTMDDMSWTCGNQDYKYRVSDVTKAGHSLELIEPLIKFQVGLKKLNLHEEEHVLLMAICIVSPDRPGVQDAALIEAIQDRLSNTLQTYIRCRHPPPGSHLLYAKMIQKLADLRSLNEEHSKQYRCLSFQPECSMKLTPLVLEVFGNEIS
Peroxisome proliferator-activated receptor delta (Homo sapiens), sequence (Q03181 whole entry, looked up): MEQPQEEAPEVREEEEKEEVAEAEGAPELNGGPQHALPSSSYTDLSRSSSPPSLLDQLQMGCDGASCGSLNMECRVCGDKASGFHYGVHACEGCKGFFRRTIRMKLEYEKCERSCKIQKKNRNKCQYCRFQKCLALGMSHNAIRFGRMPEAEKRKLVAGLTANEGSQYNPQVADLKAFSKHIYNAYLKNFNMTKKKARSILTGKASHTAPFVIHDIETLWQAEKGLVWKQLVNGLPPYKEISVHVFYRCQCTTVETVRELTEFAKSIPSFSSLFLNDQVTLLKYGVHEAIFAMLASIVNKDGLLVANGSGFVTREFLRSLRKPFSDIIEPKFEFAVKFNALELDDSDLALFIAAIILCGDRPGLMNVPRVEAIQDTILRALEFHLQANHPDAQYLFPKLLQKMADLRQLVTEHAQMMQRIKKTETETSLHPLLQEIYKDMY

CC(C)CC(=O)OCc1ccccc1
inactive: Potency [1] | outcome [2] | Potency [3] | outcome [4] | Potency [5] | outcome [6] | outcome [7] | Potency [8] | Potency [9] | outcome [10] | outcome [11] | outcome [12] | outcome [13] | Potency [14] | Potency [15] | Potency [16]

CO[C@@]1(NC(=O)CSCC#N)C(=O)N2C(C(=O)O)=C(CSc3nnnn3C)CS[C@@H]21
inactive: Potency [1] | outcome [2] | Potency [3] | outcome [4] | Potency [5] | outcome [6] | outcome [17] | Potency [8] | Potency [9] | outcome [10] | outcome [11] | outcome [12] | outcome [13] | Potency [14] | Potency [15] | Potency [16]

OC[C@H]1O[C@@H](O[C@H]2[C@H](O)[C@@H](O)[C@H](O)O[C@@H]2CO)[C@H](O)[C@@H](O)[C@H]1O
inactive: Potency [1] | outcome [2] | Potency [3] | outcome [4] | outcome [18] | Potency [5] | outcome [19] | outcome [6] | Potency [8] | Potency [9] | outcome [10] | outcome [11] | outcome [12] | outcome [13] | Potency [14] | outcome [20] | Potency [16]

CN1CCN(N)CC1
inactive: Potency [1] | outcome [2] | Potency [3] | outcome [4] | Potency [5] | outcome [19] | outcome [6] | Potency [8] | Potency [9] | outcome [10] | outcome [11] | outcome [12] | outcome [13] | Potency [14] | Potency [15] | Potency [16]

CN(C)C(=O)NC1(c2ccccc2)CCN(CCC[C@]2(c3ccc(Cl)c(Cl)c3)CCCN(C(=O)c3ccccc3)C2)CC1
inactive: outcome [4] | outcome [6] | outcome [17] | Potency [8] | Potency [9] | outcome [10] | outcome [11] | outcome [12] | outcome [13] | activity, negative = cytotoxicity [14] -2.5% [at 19 µM] | activity change, negative = inhibition [15] -21% [at 19 µM] | activation [16] 11.5% [at 15.8 µM]
active: Potency [1] 9.28 µM | Potency [5] 11.7 µM

CCOC(=O)COc1ccc2c(c1)CC(NCC(O)c1cccc(Cl)c1)CC2 (stereo not drawn)
inactive: outcome [2] | Potency [3] | outcome [4] | Potency [5] | outcome [6] | outcome [17] | outcome [7] | Potency [8] | outcome [10] | outcome [11] | outcome [12] | outcome [13] | Potency [14] | Potency [15]

CCCOc1ccc2c(c1)CC[C@@H]1[C@@H]2CC[C@]2(C)C(OC)CC[C@@H]12 (stereo partly drawn)
inactive: outcome [2] | Potency [3] | outcome [4] | Potency [5] | outcome [6] | outcome [17] | Potency [8] | Potency [9] | outcome [10] | outcome [11] | outcome [12] | outcome [13] | Potency [14] | Potency [15]

CCCC1CCC(=O)O1 (stereo not drawn)
inactive: Potency [1] | outcome [2] | Potency [3] | outcome [4] | Potency [5] | outcome [17] | outcome [7] | Potency [8] | Potency [9] | outcome [10] | outcome [11] | outcome [12] | outcome [13] | Potency [14] | Potency [15] | Potency [16]

CCCCCCCOC(=O)CCC
inactive: Potency [1] | outcome [2] | outcome [4] | Potency [5] | outcome [6] | outcome [17] | outcome [7] | Potency [8] | outcome [10] | outcome [11] | outcome [12] | outcome [13] | Potency [14] | Potency [15] | Potency [16]
